Data from PubChem BioAssay.
A number with no mark means an inactive call. The source made the active and inactive calls. Rule as the data show it, unless noted: active = inhibition above about 33%; inactive = the rest.

Molecular target: Steroidogenic factor 1 (Homo sapiens) (UniProt Q13285)
Assay: inverse agonism at SF1 nuclear receptor – cell-based, luminescence, high throughput, counter-screen for LRH-1 inverse agonist project (AID 651614; in the data active = inhibition above about 44%;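 also: cells cotransfected with StAR promoter reporter and SF1 expression vector; 0% = vehicle on cells with receptor and 100% = vehicle on cells lacking receptor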)
Details: cell-based SF1 luciferase reporter, at 3.6 µM, active compounds read high

Sequence of Steroidogenic factor 1 (Homo sapiens) (Q13285 whole entry, looked up): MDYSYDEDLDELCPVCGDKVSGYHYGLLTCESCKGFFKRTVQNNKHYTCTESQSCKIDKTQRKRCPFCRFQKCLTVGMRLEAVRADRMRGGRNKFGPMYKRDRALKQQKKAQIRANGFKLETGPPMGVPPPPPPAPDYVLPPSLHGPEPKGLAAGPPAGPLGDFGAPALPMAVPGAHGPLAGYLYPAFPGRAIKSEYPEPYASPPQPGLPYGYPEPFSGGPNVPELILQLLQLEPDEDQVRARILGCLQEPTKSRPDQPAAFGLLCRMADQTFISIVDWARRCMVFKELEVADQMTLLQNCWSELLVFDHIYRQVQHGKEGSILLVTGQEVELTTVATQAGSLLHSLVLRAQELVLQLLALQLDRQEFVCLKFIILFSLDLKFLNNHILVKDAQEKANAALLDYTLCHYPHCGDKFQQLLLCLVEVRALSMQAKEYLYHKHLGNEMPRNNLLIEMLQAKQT

SMILES | inhibition
O=C(CSc1nnc(Cc2cccs2)n1Cc1ccco1)Nc1ccc(Cl)cc1Cl | 47.5% (active)
CC(C)NC(=O)CN1CCN(C(=O)CCl)CC1 | 27.2%
O=C(Nc1ccc(F)cc1)c1oc2ccccc2c1NC(=O)C1CC1 | 62.2% (active)
O=C1C(Cl)=C(N2CCOCC2)C(=O)N1c1ccc(Br)cc1 | 50.8% (active)
Cc1c(Cl)cccc1NC(=O)CSc1sc2c(O)cc(=O)[nH]c2c1C#N | 29.2%
CCOCc1c(C(=O)Nc2ccccc2N2CCN(C)CC2)oc2ccccc12 | 73% (active)
C/C(=N\Nc1cc(C(F)(F)F)ccc1Cl)c1ccncc1 | 47.6% (active)
O=C(Cn1cnc2c(nnn2-c2ccccc2)c1=O)NCC1CCCO1 (stereo not given) | -2.18%
O=C(c1cc(-c2ccco2)nc2ccccc12)N(Cc1nnc(-c2ccc(Cl)cc2)o1)C1CC1 | 2.98%
CC(=O)ON=C1C=CC(=C(C#N)c2ccccc2)C=C1 | 79.4% (active)
CN(C)c1ccc(CNc2ncnc3sccc23)cc1 | 47.9% (active)
OCCCNc1c2ccccc2nc2ccccc12 | 56.7% (active)
O=Cc1ccc2c(c1)CCN2Cc1ccccc1 | 55.7% (active)
CCCc1cc(=O)oc2c(C)c(OCC(=O)NC3CC(C)(C)NC(C)(C)C3)ccc12 | 59% (active)
OC(c1ccc2ccccc2n1)c1c(Cl)cccc1Cl (stereo not given) | 41.4%
CNC(=O)c1cccc(NC(=O)c2cc(-c3ccccc3)nc3c2cnn3C(C)C)c1 | 49.4% (active)
Cc1ccc2nsnc2c1NC(=O)c1ccc([N+](=O)[O-])o1 | 55.7% (active)
CN1CCN(/N=C/c2nc(-c3cccc([N+](=O)[O-])c3)n3ccccc23)CC1 | 42.2%
Cc1ccccc1Nc1nc(Cl)c(C=O)s1 | 41.7%
CCOc1cc(/C=C2/C(=N)N3OC(C)=CC3=NC2=O)ccc1OCCOc1ccccc1 | 32.2%

SMILES | inhibition
N#CCSc1ccccc1NC(=O)CN1C(=O)C2CC=CCC2C1=O (stereo not given) | 60.2% (active)
CN(C)c1ccc(S(=O)(=O)N2CCCCC2)cc1NC(=O)CCNC(=O)c1ccc(Cl)cc1 | 1.24%
O=C(COc1cc2oc(=O)cc(-c3ccccc3)c2cc1Cl)NCCN1CCOCC1 | 35.4%
COc1cccc(-c2cc(NC=O)c3ncc(-c4ccc(C(C)=O)cc4)n3c2)c1 | 60.1% (active)
CC(=O)N1CCN(c2ccccc2NC(=O)c2cc3ccccc3o2)CC1 | 37.7%
CCCCc1c(O)nc(SCC(=O)Nc2ccc(OC)cc2)n(-c2ccc(C)c(C)c2)c1=O | 51% (active)
O=C(NC1CCCC(C(F)(F)F)C1)c1ccc([N+](=O)[O-])o1 (stereo not given) | 63% (active)
CCn1c2ccccc2c2cc(/C=N/n3cnnc3)ccc21 | 19.8%
COc1cccc(C2c3cc4c(cc3OC(NNC(N)=O)C2C)OCO4)c1O (stereo not given) | 60.1% (active)
CCOC(=O)c1cc(C#N)c(N2CCCCC2)nc1-c1ccccc1 | 40.6%
Cc1ccc2c(c1)N(C)/C(=C/c1cccc[n+]1C)S2 | 64% (active)
COc1ccc(CCNC(=O)COC(=O)c2cc(Cl)nc(Cl)c2)cc1 | 51.4% (active)
COc1ccc(CN(C)C(=O)CCl)cc1 | 52.9% (active)
CC(C)N1CCc2c(sc(NC(=O)c3ccc([N+](=O)[O-])o3)c2C(N)=O)C1 | 56.4% (active)
Cc1ccc(SCC(=O)Nc2ccc(N3CCOCC3)cc2)c(C)c1 | 56.5% (active)
Cc1cnc(NC(=O)CCCc2nc3ccccc3s2)s1 | 42.5%
COc1cc(-c2cc(-c3ccc(O)cc3)nc(N)c2C#N)ccc1O | 53.9% (active)
CC(C)Cn1c(N)c(C(=O)NCC2CCCO2)c2nc3ccccc3nc21 (stereo not given) | 37.3%
Cc1ccc(-c2nc3ncccc3o2)cc1NC(=O)c1ccc([N+](=O)[O-])o1 | 69.4% (active)
Cc1ccc(SCC(=O)Nc2ccc(N3CCOCC3)cc2)cc1C | 47.2% (active)

System: not listed separately
Assay: compounds suppressing VP16-driven luciferase signal – cell-based, luminescence, high throughput, counter-screen for LRH-1 inverse agonist project (AID 651615)
Details: Gal4-VP16 luciferase reporter cells, at 3.6 µM, active compounds read high

SMILES | inhibition
O=C(CSc1nnc(Cc2cccs2)n1Cc1ccco1)Nc1ccc(Cl)cc1Cl | 19.1%
CC(C)NC(=O)CN1CCN(C(=O)CCl)CC1 | 7.31%
O=C(Nc1ccc(F)cc1)c1oc2ccccc2c1NC(=O)C1CC1 | 3.97%
O=C1C(Cl)=C(N2CCOCC2)C(=O)N1c1ccc(Br)cc1 | 4.3%
Cc1c(Cl)cccc1NC(=O)CSc1sc2c(O)cc(=O)[nH]c2c1C#N | 6.14%
CCOCc1c(C(=O)Nc2ccccc2N2CCN(C)CC2)oc2ccccc12 | 8.89%
C/C(=N\Nc1cc(C(F)(F)F)ccc1Cl)c1ccncc1 | 3.73%
O=C(Cn1cnc2c(nnn2-c2ccccc2)c1=O)NCC1CCCO1 (stereo not given) | 7.48%
O=C(c1cc(-c2ccco2)nc2ccccc12)N(Cc1nnc(-c2ccc(Cl)cc2)o1)C1CC1 | -2.77%
CC(=O)ON=C1C=CC(=C(C#N)c2ccccc2)C=C1 | 20.2%
CN(C)c1ccc(CNc2ncnc3sccc23)cc1 | 42.5% (active)
OCCCNc1c2ccccc2nc2ccccc12 | 96.4% (active)
O=Cc1ccc2c(c1)CCN2Cc1ccccc1 | -34.1%
CCCc1cc(=O)oc2c(C)c(OCC(=O)NC3CC(C)(C)NC(C)(C)C3)ccc12 | 9.82%
OC(c1ccc2ccccc2n1)c1c(Cl)cccc1Cl (stereo not given) | 17.8%
CNC(=O)c1cccc(NC(=O)c2cc(-c3ccccc3)nc3c2cnn3C(C)C)c1 | -19.8%
Cc1ccc2nsnc2c1NC(=O)c1ccc([N+](=O)[O-])o1 | -22.5%
CN1CCN(/N=C/c2nc(-c3cccc([N+](=O)[O-])c3)n3ccccc23)CC1 | 3.29%
Cc1ccccc1Nc1nc(Cl)c(C=O)s1 | -5.11%
CCOc1cc(/C=C2/C(=N)N3OC(C)=CC3=NC2=O)ccc1OCCOc1ccccc1 | -12.2%

SMILES | inhibition
N#CCSc1ccccc1NC(=O)CN1C(=O)C2CC=CCC2C1=O (stereo not given) | -7.26%
CN(C)c1ccc(S(=O)(=O)N2CCCCC2)cc1NC(=O)CCNC(=O)c1ccc(Cl)cc1 | -0.3%
O=C(COc1cc2oc(=O)cc(-c3ccccc3)c2cc1Cl)NCCN1CCOCC1 | -2.31%
COc1cccc(-c2cc(NC=O)c3ncc(-c4ccc(C(C)=O)cc4)n3c2)c1 | -11.4%
CC(=O)N1CCN(c2ccccc2NC(=O)c2cc3ccccc3o2)CC1 | 2.75%
CCCCc1c(O)nc(SCC(=O)Nc2ccc(OC)cc2)n(-c2ccc(C)c(C)c2)c1=O | -5.8%
O=C(NC1CCCC(C(F)(F)F)C1)c1ccc([N+](=O)[O-])o1 (stereo not given) | -1.15%
CCn1c2ccccc2c2cc(/C=N/n3cnnc3)ccc21 | 10.1%
COc1cccc(C2c3cc4c(cc3OC(NNC(N)=O)C2C)OCO4)c1O (stereo not given) | 26.5%
CCOC(=O)c1cc(C#N)c(N2CCCCC2)nc1-c1ccccc1 | -5.07%
Cc1ccc2c(c1)N(C)/C(=C/c1cccc[n+]1C)S2 | 67% (active)
COc1ccc(CCNC(=O)COC(=O)c2cc(Cl)nc(Cl)c2)cc1 | -2.65%
COc1ccc(CN(C)C(=O)CCl)cc1 | -5.19%
CC(C)N1CCc2c(sc(NC(=O)c3ccc([N+](=O)[O-])o3)c2C(N)=O)C1 | -8.36%
Cc1ccc(SCC(=O)Nc2ccc(N3CCOCC3)cc2)c(C)c1 | -1.3%
Cc1cnc(NC(=O)CCCc2nc3ccccc3s2)s1 | 29.4%
COc1cc(-c2cc(-c3ccc(O)cc3)nc(N)c2C#N)ccc1O | -133%
CC(C)Cn1c(N)c(C(=O)NCC2CCCO2)c2nc3ccccc3nc21 (stereo not given) | 1.28%
Cc1ccc(-c2nc3ncccc3o2)cc1NC(=O)c1ccc([N+](=O)[O-])o1 | -15.3%
Cc1ccc(SCC(=O)Nc2ccc(N3CCOCC3)cc2)cc1C | -10.5%
